This note sets out measurements from PubChem BioAssay AID1345082 (National Center for Advancing Translational Sciences (NCATS), 2018).

Among all 94,000 compounds or so, about 4,000 (4.3%) were called active. Inconclusive results (about 29%) are left out. The call rests on the fitted dose curve; in most records, active means well fitted inhibition curve with a large enough effect; inconclusive means small, poorly fitted or top-dose-only effect; inactive means no such curve, though single readings can be large or run the other way. What follows is part of a selection rich in actives, with near analogues and random picks from the rest. A call without a number means that no potency is given here.
Potency means the concentration at half of the fitted maximal effect.

A short description of this assay: Cytotoxic Profiling in NIH 3T3 Cell Line of Diverse Libraries Using Quantitative High-Throughput Screening. Further: nearly all actives have a fitted effect of over 55% in size. Particulars: NIH 3T3 viability, CellTiter-Glo ATP luminescence, 48-72 h; series mostly up to 96.7 µM. The text has this:
Cell-based phenotypic screening is a commonly used approach to discover biological pathways, novel drug targets, chemical probes and high-quality hit-to-lead molecules. Many hits identified from high-throughput screening campaign are ruled out through a series of follow-up potency, selectivity/specificity, and cytotoxicity assays. Prioritization of molecules with little or no cytotoxicity for a more in-depth downstream evaluation influence the future direction of projects, so cytotoxicity profiling of the screening libraries at early stage is essential for increasing the likelihood of candidate success. In this study, we analyzed results from a cell-based cytotoxicity screening campaign, comprising nearly 10,000 compounds in NCATS annotated libraries, and over 100,000 compounds in a diversity library, evaluated in four normal cell lines (HEK 293, NIH 3T3, CRL-7250 and HaCat) and a cancer cell line (KB 3-1, a HeLa subline) with overall screening outcomes, hit rates, pan-activity and selectivity. For the annotated library, we also examined the primary targets and mechanistic pathways regularly associated with cell death. To our knowledge, this is the first study to use high-throughput screening to profile large libraries for cytotoxicity assessment in both normal and cancer cell lines. In summary, the results generated here constitutes a valuable resource for the scientific community and provides insight on identifying cytotoxic compounds with particular mechanisms of action, and prioritizing compounds with suitable cytotoxicity profile for further evaluation.
NIH 3T3 cells were seeded into white 1536-well plates using a Multidrop Combi peristaltic dispenser (ThermoFisher, Waltham, MA) at a density of 400 cells/well in 5 uL of medium respectively. A pintool (Kalypsys) was used to transfer 23 nL of compound solution to the 1536-well assay plates. After 48 or 72 hr incubation at 37 degree Celsius, 5% CO2 and 95% humidity, 2.5 uL of CellTiter-Glo (Promega) was dispensed into each well using a dispenser (Aspect Automation, St. Paul, MN) with solenoid valves (Lee Valves, Westbrook CT). Plates were left at room temperature for 10 min before imaging the ATP-coupled luminescence using a ViewLux microplate imager (PerkinElmer, Waltham, MA).
A general note: In ATP-based viability assays light output follows the ATP content of the culture.
Consider `COc1ccc(CN2C(=O)CO[C@H]3CN(Cc4cccnc4)C[C@H]32)cc1`, for which the Potency result was “inactive”. As to `O=C(c1c[nH]c2ccccc12)N1CCC2(COc3ccncc3S(=O)(=O)N2)C1` (configuration not stated), the Potency entry was “inactive”.

On to `COc1ccc(NC(=O)N2CCCC(Cc3noc(-c4ccccc4)n3)C2)cc1` (configuration not stated), for which the Potency was 35.5 µM (active). The same measure for `CCn1cc(C(=O)N2CC(COC)C3(CCNCC3)C2)cn1` (configuration not stated): “inactive”.

For `Cc1noc(C)c1[S+](=O)([O-])N1CCn2c(nnc2-c2ccccc2)C1`, the Potency entry is “inactive”. For the molecule `Cc1cc(N2CCC3(CC2)CC(c2ccccc2)C(=O)N3C)ncn1` (configuration not stated), the Potency was 79.4 µM (active). `COc1ccccc1C(=O)N1CCC2(CC1)C(=O)Nc1ccccc12`: the Potency result was “inactive”. With `Cc1ccc(OCc2nc(C3CCN(C(=O)c4c5c(nc6ccccc46)CCCC5)CC3)no2)cc1` the entry was “inactive”. With `O=C(O)C[C@@H]1CCN(C(=O)Nc2ccccc2)C[C@@H]1CC1=NCCc2cc(F)ccc21` the entry was “inactive”; with `CCCc1nnc(C[C@@H]2C[C@@H](C(C)C)[C@H](CN3CCC[C@H]3CO)C=C2C)o1`, 50.1 µM (active). With `COc1ccc(-c2ccc3ncc(Nc4ccc(C(F)(F)F)cc4)n3n2)cn1` the figure was 79.4 µM (active); with `Cn1ncc(N2CCC(C(=O)NC3CCCC3)C2)cc1=O` (configuration not stated), “inactive”. `Cc1ccccc1OCC(=O)N1CCC2(CC1)NC(=O)N(Cc1ccccc1)C2=O`: the Potency result was “inactive”. The same measure for `Cc1cccc(Cn2c(-c3ccc(F)cc3)nc(C)c(CCO)c2=O)c1`: “inactive”. `CC1=C[C@@H](CNC(C)C)[C@H](C(C)C)C[C@H]1Cc1nnc(-c2ccc(C)cc2)o1`: the Potency is 50.1 µM (active). The same measure for `O=C(Cc1ccc(F)cc1)N1CCOCC2(CN(Cc3ccccc3)C2)C1`: 35.5 µM (active); for `CCOc1ccccc1CN1CCN(C2CCN(C(C)C)CC2)C(CCO)C1` (configuration not stated): “inactive”; for `COCCc1noc(C2Cc3ccccc3N2C(=O)NCc2ccco2)n1` (configuration not stated): “inactive”. With `CCOC(=O)C1=CN(CC(=O)NCCc2ccc(Cl)cc2)S(=O)(=O)N=C1C` the entry was “inactive”; with `O=C(Cc1ccsc1)NCC1CCCCC(=O)N1` (configuration not stated), “inactive”; with `O=C(NCCC1COc2ccccc2O1)c1ccc(N2CCCOCC2)nc1` (configuration not stated), “inactive”.

For `Cc1noc(C)c1[S+](=O)([O-])N1CCC2(CC1)C(=O)NN=C2c1cccnc1`, the Potency result is “inactive”. `C=CCNC(=O)c1ccc2ccnn2c1`: the Potency result is “inactive”. Take `COc1ccc(C(=O)N2CCCC2C(=O)N2CCCC2c2nc3ccncc3[nH]2)cc1` (configuration not stated): the Potency entry was “inactive”.

As for `COCc1nncn1C1CCN(C(=O)c2ccccc2F)CC1`, the Potency result was “inactive”. As for `O=C(c1ccc(C(F)(F)F)cc1)N1CCCC2(CC(c3ccccn3)=NO2)C1` (configuration not stated), the Potency result was “inactive”. The same measure for `c1ccc(-c2noc(-c3ccccc3OC3CCNC3)n2)cc1` (configuration not stated): 12.6 µM (active).

As for `CCc1nnc([C@@H]2CC(F)(F)CN2C(=O)c2cc(C)oc2C)o1`, the Potency result is “inactive”.

Regarding `CC(=O)N1CCCC1C(=O)N1CCC(c2ccccc2)CC1` (configuration not stated), the Potency result is “inactive”. The same measure for `Cc1cccc(C(=O)N2C[C@@H](COc3ccccc3)[C@H](C(N)=O)C2)c1`: “inactive”; for `Cc1ccc(-c2ccccc2CN2CCN([S+](=O)([O-])c3cccc(C(F)(F)F)c3)CC2)cc1Cl`: “inactive”. In the case of `COC(=O)N1CCN(C(=O)c2cccc(-c3cccc(OC)c3)c2)CC1`, the Potency entry was “inactive”. As for `O=C(c1cccn1C1CC1)N1C[C@H](CO)C[C@H](CN2CCCC2)C1`, the Potency entry was “inactive”. The same measure for `CCn1cc(S(=O)(=O)N2CC[C@@H]3C(=O)NCCCCCCN(Cc4ccncc4)[C@@H]3C2)cn1`: “inactive”; for `O=C1CC(c2ccccc2)N(Cc2ccncc2)CCCN(Cc2cccnc2)CCN1` (configuration not stated): “inactive”.

`COc1ccccc1C(=O)N1CCc2nnc([C@@H]3C[C@@H](O)CN3C)n2CC1`: the Potency entry was “inactive”.

For `Cc1ccc(CN2CCC3(Cc4ccccc4CNC3=O)C2)cc1` (configuration not stated), the Potency entry is “inactive”.

For the molecule `O=C(NC1CCCC1)N1CCC(c2noc(-c3ccccc3)n2)C1` (configuration not stated), the Potency is 39.8 µM (active). On to `C[S+](=O)([O-])c1cccc(-c2ncc3c(n2)OCCN(Cc2ccc(F)cc2F)C3=O)c1`, for which the Potency is 28.2 µM (active). As for `COc1ccc(C(=O)NCc2nnc3ccc(-c4ccc(C)cc4)nn23)cc1F`, the Potency result is “inactive”. With `COc1cccc(CN2C(=O)OC3(CCN(C(=O)c4scnc4C)CC3)C2(C)c2cccnc2)c1` (configuration not stated), the Potency was 31.6 µM (active). As for `COc1ccc(C2Cn3nnc(-c4noc(-c5sccc5C)n4)c3CO2)cc1` (configuration not stated), the Potency result is “inactive”. The same measure for `O=C(Nc1ccccc1)N1CCCC(c2nn(-c3ccccn3)c(=O)[nH]2)C1` (configuration not stated): “inactive”; for `CCn1c(C2CCCN(C(=O)c3ccc(C(C)(C)C)cc3)C2)nn(C)c1=O` (configuration not stated): “inactive”; for `Cc1ccccc1CNC(=O)CN1C(=O)C2(CCNCC2)Nc2ccccc21`: “inactive”. With `CC(C)C[C@@H]1N[C@H](C(=O)NC(C)C)Cc2c[nH]c3cccc1c23` the figure was 100 µM (active). With `CCC(CC)NC(=O)C1Cn2cccc2C(=O)N1Cc1cccnc1` (configuration not stated), the Potency entry is “inactive”. With `CCN1CC2(CCN(Cc3c(OC)ccc(F)c3F)CC2)OC1=O` the entry was “inactive”. For `CCOc1ccc(NC(=O)C2CN(S(C)(=O)=O)CC23CCCCC3)cc1` (configuration not stated), the Potency entry is “inactive”. With `Cc1c(C(=O)N2C[C@@H](CN(C)C)C[C@H](CO)C2)n(C)c2c(C)cccc12` the entry was “inactive”. With `O=C(Nc1ccsc1)N[C@H]1C[C@H]2C(=O)NC[C@@H](CCC(=O)N3CCC(O)CC3)N2C1` the entry was “inactive”; with `O=C(O)[C@]12CCCN(Cc3ncc[nH]3)[C@@H]1CCN(Cc1ccncc1)C2`, “inactive”; with `CCN1c2cc(C(=O)NCc3cccc(F)c3)ccc2C(=O)N2CCCCCC21` (configuration not stated), “inactive”. With `CC(C)c1ccc(CNC(=O)CCn2ccn3nc4c(c3c2=O)CCCC4)cc1` the entry was “inactive”; with `Cc1nc(N2CCC(NC(=O)c3ccc4c(c3)OCO4)CC2)cc(C(F)(F)F)n1`, “inactive”. On to `COCC1CN(C)CC12CCN(C(=O)C1CCOCC1)CC2` (configuration not stated), for which the Potency result is “inactive”. Regarding `CCCNc1cc(N2CCC(CCC(=O)Nc3ccc(C)cc3)CC2)ncn1`, the Potency entry is “inactive”.

With `Cc1nn2c(c1-c1ccccc1-c1ccccc1)N(CC1CC1)CCC2`, the Potency was 3.16 µM (active).

For the molecule `COC1C(=O)N(c2cccc(F)c2)C12CCN(C(=O)C1(c3ccccc3)CC1)CC2` (configuration not stated), the Potency result is “inactive”. With `Cc1ccccc1N1Cc2c(NCC(C)C)ncnc2N(C)CC1=O` the entry was “inactive”; with `Cc1oc2c(c1C(=O)NCCN1CCCC1)CN(Cc1ccc(F)cc1)CC2`, “inactive”. In the case of `CCC(C)NC(=O)Cc1csc2nc(C)c(-c3cc(C)n(-c4ccc(C(C)C)cc4)n3)c(=O)n12` (configuration not stated), the Potency entry was “inactive”.
